Source: PubChem BioAssay
Only some compounds are listed: those with a hit (about 11% of all), similar ones and a draw of the others.
L3MBTL1 inh = blocks human L3MBTL1; Potency, µM (top dose mostly 57.1 µM), for the others: at the top dose activity, negative = inhibition, hits mostly inhibitors; AID 485360; AlphaScreen L3MBTL1–H3K9me1 peptide binding; Q9Y468; hit rate 0.66% among 230,000; also: % is scaled to controls: 0 for no effect and ±100 for the full control effect; nearly all actives have a fitted effect of over 60% in size
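Read-out is AlphaScreen signal from streptavidin donor and nickel chelate acceptor beads (10 ug/mL final each) bridging L3MBTL1 (50 nM) and biotinylated K9-monomethylated H3(1-15) peptide (75 nM), after 30 min compound exposure at room temperature.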
HP1b chromo inh = blocks HP1-beta chromodomain binding to methylated histone tails; P83916; AlphaScreen HP1-beta / biotin-H3K9me3 peptide binding; hit rate 0.56% among 390,000; Potency, µM (doses to about 114 µM), for the others: at the top dose activity change, negative = inhibition, actives largely listed as inhibitors; also: nearly all actives have a fitted effect of over 70% in size
Target sequence (P83916 whole entry, looked up): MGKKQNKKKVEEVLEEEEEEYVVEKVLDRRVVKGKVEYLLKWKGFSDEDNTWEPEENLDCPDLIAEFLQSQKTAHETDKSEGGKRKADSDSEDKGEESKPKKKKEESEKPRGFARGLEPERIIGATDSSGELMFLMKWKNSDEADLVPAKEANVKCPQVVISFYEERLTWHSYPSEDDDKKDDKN
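HP1-beta protein (50 nM final) preincubated 30 min at room temperature with biotinylated H3(1-18)K9me3 peptide (50 nM) in PBS pH 7.4, 0.01% Tween-20, then compound added for 30 min. AlphaScreen streptavidin donor/nickel chelate acceptor beads (10 ug/mL final), 30 min dark, luminescence read.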
JMJD2A Tudor = inhibitors of human JMJD2A Tudor domain | O75164 | AlphaScreen JMJD2A-Tudor / H3K4me3 peptide binding | Potency, µM (highest dose often 114 µM), without a hit: at the highest dose activity change, negative = inhibition, actives largely listed as inhibitors | hit rate 4.4% among 390,000 | AID 504339; also: % is scaled to controls: 0 for no effect and ±100 for the full control effect; nearly all actives have a fitted effect of over 50% in size
BAZ2B block = BAZ2B (human) inhibition; AlphaScreen BAZ2B-H3K14Ac peptide displacement; Potency, µM (doses to about 114 µM), inactives show at the highest dose activity change, negative = inhibition, most hits filed as inhibitors; hit rate 4.4% among 360,000; AID 504333; also: % is scaled to controls: 0 for no effect and ±100 for the full control effect; nearly all actives have a fitted effect of over 60% in size
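AlphaScreen displacement: compounds (up to 110uM) incubated 30 min at room temperature with a preformed 50 nM BAZ2B/50 nM biotinylated H3K14Ac peptide complex in PBS pH 7.4 with Tween-20. Donor and acceptor beads at 10 ug/mL final added, 20 min light-protected before reading.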
G9a block = blocks human histone lysine methyltransferase G9a. G9a H3K9 monomethylation, AlphaScreen, 2 h. hit rate 8.8% among 350,000. Q96KQ7. Potency, µM (series often up to 102 µM), inactives show at the top dose activity, negative = inhibition, hits mostly inhibitors; also: % is scaled to controls: 0 for no effect and ±100 for the full control effect; nearly all actives have a fitted effect of over 75% in size
Target sequence (Q96KQ7 913-1193 limits assumed): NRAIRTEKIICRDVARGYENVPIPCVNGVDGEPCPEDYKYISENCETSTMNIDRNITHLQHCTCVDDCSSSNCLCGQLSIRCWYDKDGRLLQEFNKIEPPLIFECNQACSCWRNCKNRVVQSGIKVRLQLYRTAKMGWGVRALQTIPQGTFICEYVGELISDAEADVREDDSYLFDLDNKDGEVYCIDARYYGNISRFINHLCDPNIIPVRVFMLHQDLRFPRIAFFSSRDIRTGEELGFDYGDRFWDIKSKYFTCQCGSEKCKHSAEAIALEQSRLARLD
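G9a (20 nM) was preincubated 15 min with compound, then reacted 2 h at room temperature with 500 nM biotin-H3K9 peptide and 20 µM SAM. Monomethyl-H3K9 detected by AlphaScreen using anti-H3K9me1 antibody.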
* hit, by the source's call; u = inconclusive; x = not tested or not shown; [ ] = another dose, or the depositor's remark. Calls follow the shape of the dose curve; as a rule, active = well fitted inhibition curve with a large enough effect; inconclusive = small, poorly fitted or top-dose-only effect; inactive = no such curve, though single readings can be large or run the other way. Potency is read from the fitted curve at half-maximal effect.

SMILES | L3MBTL1 inh | HP1b chromo inh | JMJD2A Tudor | BAZ2B block | G9a block
CN(C)CCN=Cc1c(O)n(Cc2ccc3c(c2)OCO3)c(=O)c2ccccc12 | x | -27.9% | u | u | 50.1µM*
O=C(O)c1ccc(Nc2nc(-c3cc4ccccc4oc3=O)cs2)cc1O | u | 31.6µM* | 31.6µM* | 28.2µM* | 39.8µM*
COc1ccc(N2CCN(S(=O)(=O)CCNC(=O)c3ccc(OC(C)C)cc3)CC2)cc1 | x | 22.0%[57 µM] | -0.6% | 4.4% | -9.8%[59 µM]
CCNC(=S)N/N=C(\C)c1ccco1 | 5.4% | 3.9% | -17.1% | -12.6% | 35.5µM*
CCc1nn2c(=O)cc(COC(=O)c3ccccc3NC(=O)COc3ccccc3C)nc2s1 | x | 36.9% | -11.6% | -4.5% | -5.0%[59 µM]
Cc1nn(-c2ccccc2)c2c1CC(=O)Nc1ccccc1-2 | x | 31.8% | -13.9% | x | x
COc1ccc(C2=NC3(CCCCCC3)N(CC(=O)Nc3ccc(C)c(C)c3)C2=O)cc1 | x | 38.0% | -9.4% | -21.9% | 2.8%[59 µM]
CCOC(=O)CSc1nnc(NC(=O)CN2CCCCC2)s1 | x | 22.7% | 50.1µM* | -4.0% | 4.6%[12.7 µM]
CN(C)c1ccc(/C=C(\Cl)c2nc3ccccc3s2)cc1 | 10µM* | 7.0% | -32.9% | 44.7µM* | 14.1µM*
Cc1ccc(NC(=O)C(c2ccccc2)N2CCN(C(=O)c3ccco3)CC2)cc1Cl (stereo not drawn) | -0.3% | 17.3% | -19.6% | -26.0% | -2.3%[12.7 µM]
Cc1ccc(OCC(=O)Nc2ccc(N3CCN(S(C)(=O)=O)CC3)cc2)cc1 | 12.9% | 9.6% | -2.7% | -4.2% | x
CCOC(=O)N/N=C/c1ccc(N(CC)CC)cc1O | -11.7% | -20.4% | -35.9% | u | u
O=C1C(Cl)=C(NCCc2ccccc2)C(=O)c2ccccc21 | x | u | 0.794µM* | x | x
CCOc1ccc(CCNC(=O)c2c(C)oc3ncnc(N4CCOCC4)c23)cc1 | x | 38.3% | -5.5% | 7.6%[57.1 µM] | -10.1%[59 µM]
C#CCOCCOCCOCCNc1nc(N2CCN(C(=O)CCCCCCCCCCNC(=O)[C@@H](CCSC)n3cc(CCO)nn3)CC2)nc(N2CCN(C(=O)CCCCCCCCCCNC(=O)[C@H]([C@@H](C)CC)n3cc(CCCCN=C(N)N)nn3)CC2)n1 | -12.1% | u | 39.8µM* | 50.1µM* | 1.5%[2.33 µM]
Cc1[nH]c2ccccc2c1C(c1ccncc1)N1CCCCC1 (stereo not drawn) | 3.8% | 5.0% | -16.2% | u | 35.5µM*
O=C(COc1ccccc1)NCC(c1ccc(Cl)cc1)N1CCCCC1 (stereo not drawn) | x | 37.1% | -6.3% | -5.9% | -2.3%[59 µM]
COc1ccc(Cl)cc1NC(=O)c1c(NCc2ccc(C)o2)sc2c1CCCC2 | x | -3.0% | u | u | u
Cc1ccccc1-c1cncnc1Nc1ccccc1 | x | x | x | x | 3.5%[0.501 µM]
Cc1ccc(CN2C(=O)c3oc4ccc(C)cc4c(=O)c3C2c2ccc(O)cc2)cc1 (stereo not drawn) | x | 27.2% | -9.6% | -26.5% | u
CC[n+]1c(C=C2C=C(C)OC(C)=C2)sc2ccccc21 | -1.3% | 33.4% | -22.8% | -30.7% | -24.3%
COc1ccc(C(NC(=O)/C=C\c2ccco2)c2ccc(OC)c(OC)c2)cc1 (stereo not drawn) | -25.1% | -40.4% | 50.1µM* | -33.3% | 25.1µM*
CCOC(=O)c1cc(C#N)c(SCC(N)=O)[nH]c1=O | -16.3% | 31.3% | -12.6% | -11.2% | 12.6µM*
COc1cc(-c2nc(SCC(=O)Nc3ccc4c(c3)OCO4)c(-c3ccccc3)[nH]2)cc(OC)c1OC | x | u | u | u | 11.2µM*
O=C(Nc1ccccc1N1CCCCC1)c1cc(S(=O)(=O)N2CCOCC2)ccc1F | -9.4% | 7.8% | -17.8% | 9.5% | -3.8%
SMILES | L3MBTL1 inh | HP1b chromo inh | JMJD2A Tudor | BAZ2B block | G9a block
CN(CCCOc1ccccc1Br)Cc1ccccc1 | -2.4% | -11.0% | -13.0% | -0.5% | 23.4%
CCCCn1nc(C(=O)N(C)CC(=O)Nc2cccc(F)c2)c2ccccc2c1=O | -4.9% | 35.8% | -2.1% | 5.3% | 35.5µM*
Cc1nc(C)c(-c2csc(Nc3ccc(O)c(C(=O)O)c3)n2)s1 | -5.3% | -8.1% | -29.4% | u | 79.4µM*
COc1ccc(NC(=O)Cn2nnc(C(=O)NCc3ccc4c(c3)OCO4)c2N)cc1 | 4.5% | 11.3% | -10.8% | -1.9% | -4.1%
O=C(CCNS(=O)(=O)c1ccc(Br)cc1)NCCc1ccccc1 | x | 24.7% | -8.2% | -6.0%[57.1 µM] | -15.0%
CCN(CC)C(=O)[C@H]1C[C@H](CC(=O)NCc2ccco2)C(=O)N2CCc3c([nH]c4cc(-c5ccco5)ccc34)[C@]12C | -39.0% | u | 50.1µM* | x | x
O=C(c1ccc2c(c1)CCN2S(=O)(=O)c1ccccc1)N1CCN(c2ccc(F)cc2)CC1 | x | 7.3% | -32.6% | -26.4% | -9.5%
Cn1c(=O)c2sccc2n2c(CCC(=O)Nc3ccc(F)cc3)nnc12 | x | 4.3% | -13.0% | 2.2% | -32.1%[59 µM]
N=C1S/C(=C\c2ccco2)C(=O)N1c1nccs1 | u | 13.2% | -32.0% | u | 35.5µM*
NCC1CCC(N)C(O[C@@H]2C(O)[C@H](O[C@H]3OC(CO)C(O)C(N)C3O)[C@@H](N)C[C@H]2N)O1 (stereo partly drawn) | x | x | x | x | -3.0%[2.33 µM]
O=[N+]([O-])c1ccc(Cl)c(-c2ccc(/C=N/n3cnnc3)o2)c1 | x | -9.4% | u | u | 70.8µM*
Nc1nc(NC(=O)/C=C\C(=O)O)nn1-c1ccccc1 | x | 43.2% | -16.5%[11.4 µM] | 22.4µM* | 3.5%
N#CCCn1c(=O)c(-c2ccc(F)cc2)nc2cnc(N3CCNCC3)nc21 | x | x | x | x | 6.3%[0.501 µM]
Cc1cccc(-n2c(CCc3ccccc3)nnc2SCC(=O)c2ccccc2)c1 | -5.6% | 22.4% | u | -12.6% | 1.78µM*
COc1ccc(Nc2nc(-c3cc4cccc(OC)c4oc3=O)cs2)cc1 | 13.2% | 1.5% | -31.0% | u | 44.7µM*
COc1ccc(CNC(=O)C2CC=CCC2C(=O)O)cc1OC (stereo not drawn) | 5.8% | 14.7% | -1.5% | 16.6% | 23.5%[59 µM]
Cc1ccc(S(=O)(=O)Nc2ccc3nc(-c4cccn4C)[nH]c3c2)cc1 | u | 44.7µM* | 15.8µM* | 39.8µM* | -25.1%[12.7 µM]
Cn1c(C(=O)NCCCN2CCCC2=O)cc2c(=O)n(C)c3ccccc3c21 | x | 52.0% | -9.9% | -5.0% | 18.0%
CCC(C)NCCOc1cccc(Br)c1 (stereo not drawn) | 3.9% | u | 4.47µM* | -25.9% | 8.91µM*
CC1(C)SC(=S)N(NC(=O)Nc2ccccc2)C1N(O)C(=O)Nc1cccc2ccccc12 (stereo not drawn) | -11.2% | 25.9% | u | u | 11.2µM*
CC(/C=C/c1ccco1)=N\NC(=O)c1cc(Cl)ccc1O | x | 7.2% | -34.3% | -34.1% | 39.8µM*
COc1cc2c(cc1OC)CN(C(=O)c1ccc(Br)o1)CC2 | -5.5% | 15.6% | -12.8% | -21.2% | 50.1µM*
COc1cc(F)c(S(=O)(=O)N2CCN(S(=O)(=O)c3cccc(N)c3)CC2)c(F)c1 | x | x | -1.4% | x | x
O=c1c2sccc2[nH]c(=S)n1Cc1ccccc1 | -2.5% | 27.2% | -23.2% | 9.7% | 10µM*
Cc1occc1-c1nnc(SCC(=O)O)n1-c1ccccc1 | x | 16.1%[57 µM] | 0.3% | -3.3% | -4.2%[59 µM]
